# Assay outcomes from PubChem.
# SMARCA2 act: SMARCA2 function activation, primary screen. MG213 cells, MMTV-luciferase reporter, dexamethasone, overnight. AID 652017. activation, % at 9.1 µM. actives 1% (n = 370,000); in the data active means activation above about 7.8%;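 further: 0% = vehicle wells and 100% = reference activator wells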
# ssDAF12 agonist: activators of S. stercoralis DAF-12 nuclear receptor; HEK293 ssDAF-12/GRIP1 lit1-tk-luc reporter, luminescence; % of 3 µM dafachronic acid response; activation, % at 6.8 µM; actives 1% (n = 370,000);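 active means activation above the mean over all tested compounds plus 3 SD, cut at about 0.9% in these data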;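 further: 0% = DMSO-only wells and 100% = 3 µM delta7-dafachronic acid wells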
# DAX1 inh-1: blocks DAX1 repression of SF-1 activated StAR promoter; HEK293T StAR-luciferase reporter, SF-1/DAX-1 repression relief; actives 1.1% (n = 370,000); AID 652010; inhibition, % at 6.8 µM;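 active means inhibition above the mean over all tested compounds plus 3 SD, cut at about 3.6% in these data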;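 further: 0% = DAX-1 cells with DMSO and 100% = cells lacking DAX-1 with DMSO; higher inhibition means more luminescence from relief of DAX-1 repression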
# hgDAF12 agonist: activates the H. glycines DAF-12 receptor ligand-binding domain; HEK293 GAL4-hgDAF12 UAS-luciferase reporter, agonist luminescence; normalized to butyrate control; activation, % at 6.8 µM; actives 1.8% (n = 370,000); AID 687014;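 active means activation above a cutoff set at the mean of all screened compounds plus 3 SD, cut at about 10% in these data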;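 further: 0% = DMSO wells and 100% = sodium butyrate wells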
# DAX1 inh-2: inhibitors of human orphan nuclear receptor DAX1 (NR0B1). HEK293 Gal4-DAX1 luciferase reporter, luminescence. inhibition, % at 6.75 µM. actives 0.99% (n = 340,000). P51843;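 active means inhibition above the mean over all tested compounds plus 3 SD, cut at about 4.2% in these data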;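 further: 0% = DAX1-transfected cells with DMSO and 100% = empty-vector control cells with DMSO; inhibition shows as a rise in luminescence from relieved DAX1 repression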
# hcDAF12 agonist: activates DAF-12 receptor from parasite H. contortus; HEK293 hcDAF-12 lit1-tk-luc reporter, luminescence; 0% DMSO, 100% Δ7-dafachronic acid; activation, % at 6.8 µM; actives 1.4% (n = 370,000); AID 652067;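 active means activation above the mean of all tested compounds plus 3 SD, cut at about 5.5% in these data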;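 further: 100% = response to 3 µM Δ7-dafachronic acid high control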
# hgDAF12 conf: confirmation of H. glycines DAF-12 agonists; shares compounds with hgDAF12 agonist; HEK293 GAL4-hgDAF12 luciferase reporter, agonist mode; percent of butyrate response; activation, % at 6.8 µM; actives 80% (n = 3,300); AID 743050;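 active means mean activation over triplicate wells above the hit cutoff derived from the earlier primary screen, cut at about 11% in these data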;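 further: 0% = DMSO low control and 100% = 2 mM sodium butyrate high control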
# LXRb DAF12 ctr: activates human LXR-beta, counter-screen for DAF-12 agonists. 3,300 tested, under 10 active. shares compounds with hgDAF12 agonist. HEK293 Gal4-LXR luciferase reporter, 24 h. activation, % at 6.8 µM;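 active means mean activation of the triplicate above a set limit carried over from the primary screen, none filed active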
# Target sequence (P55055 whole entry, looked up, the tested form may be a part): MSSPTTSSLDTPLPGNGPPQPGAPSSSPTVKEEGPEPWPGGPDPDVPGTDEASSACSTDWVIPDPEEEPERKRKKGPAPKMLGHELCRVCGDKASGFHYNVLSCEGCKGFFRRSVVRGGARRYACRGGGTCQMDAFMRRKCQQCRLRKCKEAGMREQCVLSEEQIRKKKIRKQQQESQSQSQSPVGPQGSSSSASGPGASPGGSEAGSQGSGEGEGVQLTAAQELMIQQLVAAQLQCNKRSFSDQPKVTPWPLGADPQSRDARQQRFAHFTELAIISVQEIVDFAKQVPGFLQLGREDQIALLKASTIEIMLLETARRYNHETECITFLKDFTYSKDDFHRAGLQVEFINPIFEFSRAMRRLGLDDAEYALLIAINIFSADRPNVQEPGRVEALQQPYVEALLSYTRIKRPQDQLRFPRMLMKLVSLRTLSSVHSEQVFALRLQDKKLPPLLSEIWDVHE
# An asterisk follows results filed as active; x = no result shown. Hits are enriched below; roughly 4.8% of the tested compounds scored in any of these assays.
SMILES,SMARCA2 act,ssDAF12 agonist,DAX1 inh-1,hgDAF12 agonist,DAX1 inh-2,hcDAF12 agonist,hgDAF12 conf,LXRb DAF12 ctr
O=C(Nc1nc(-c2nc3ccccc3s2)cs1)C1COc2ccccc2O1 (stereo not given),0,-1,1,3,2,4,x,x
CC(C)C1Cc2c(sc(NC(=S)NC(=O)c3ccccc3)c2C#N)CO1 (stereo not given),-1,-1,0,3,1,0,x,x
Cc1nc(C(F)(F)F)ccc1C(=O)Nc1ccc2ccccc2n1,0,-1,0,4,-1,2,x,x
Fc1cccc2sc(Nc3nc4cc5c(cc4s3)OCO5)nc12,7,1.1*,3,16*,1,6.3*,14*,1
O=C(CSC(=S)N1CCSCC1)c1ccc(Cl)cc1,5,-1,2,13*,4,1,14*,1
Cn1cc(Cc2ccccc2)c(=O)c(Cc2ccccc2)c1,-1,-1,-1,-1,1,-2,x,x
CCOc1cc(C2NN=C(c3ccc(C)cc3)S2)ccc1O (stereo not given),2,0,2,14*,1,4,16*,1
O=C(Nc1cc(C(F)(F)F)ccc1-n1cncn1)c1cn2ccccc2n1,-1,0,0,3,-1,4,x,x
O=C(COc1cc(Cl)c(Cl)cc1Cl)Nc1ccncc1,-1,-1,0,4,1,-1,x,x
Cc1ccc(N=c2oc3cc(O)ccc3cc2C(N)=O)cc1,1,-1,2,18*,0,5,5,0
Cc1ccc(Nc2nc(CSc3nnc(-c4ccccc4)n3C)cs2)cc1,2,0,2,14*,1,4,12*,0
CC(C)c1ccc(OCc2cccc(C(=O)N/N=C/c3cccnc3)c2)cc1,5,1,3.9*,21*,-6,4,18*,1
O=C(NCc1ccncc1)[C@@H]1CCCN1C(=O)[C@H]1CCCN1C(=O)c1cccc2ccccc12,-4,0,1,-2,x,-1,x,x
CCC(C)[C@H](NC(=O)C1CCN(C(=O)[C@H](Cc2ccccc2)NS(=O)(=O)c2ccc(C)cc2)CC1)C(=O)O (stereo not given in full),-1,-1,0,0,0,0,x,x
O=CNC1c2ccccc2CCc2ccccc21,-3,-1,0,-2,0,-1,x,x
C=CCc1c(Cl)nc(C)nc1NCc1ccccc1,-4,-1,-1,2,1,-2,x,x
CC(=O)Oc1ccc(C(=O)[C@H]2[C@H]3C(=O)N(c4ccc5ccccc5c4)C(=O)[C@H]3[C@@H]3C=CC=NN32)cc1,-1,1,2,14*,4,4,6,0
COc1ccc(OC)c(NS(=O)(=O)c2c(C)nc3sccn3c2=O)c1,2,-2,0,2,2,-1,x,x
O=c1cc(-c2ccco2)oc2ccc(Cl)cc12,2,-1,0,0,0,-1,x,x
CN1CCN(c2ccc(CNS(=O)(=O)c3ccc(Cl)cc3)cc2)CC1,0,-1,0,2,1,0,x,x
CC1=C(C(=O)N2CCOCC2)CC(CC(=O)NCc2cccs2)C(=O)N1Cc1ccc(F)cc1 (stereo not given),-4,-1,1,1,-1,0,x,x
CCC(C)(C)n1nnnc1C(c1cccnc1)N1CCN(c2cccc(C(F)(F)F)c2)CC1 (stereo not given),-3,-2,-1,5,0,-1,x,x
Oc1ccc(-c2cnc3ccccc3n2)cc1,4,-1,2,15*,3,4,20*,1
CN1CCN(c2ccc(NC(=O)c3ccc(-c4ccccc4F)o3)cc2)CC1,4,1.4*,4.4*,24*,2,5,17*,1
Cc1ccc(C(=O)NCCc2c[nH]c3ccccc23)c(C)c1,3,0,1,15*,2,5,12*,0
SMILES,SMARCA2 act,ssDAF12 agonist,DAX1 inh-1,hgDAF12 agonist,DAX1 inh-2,hcDAF12 agonist,hgDAF12 conf,LXRb DAF12 ctr
CCCCSc1nc2c(cnn2-c2ccccc2)c(=O)n1N,1,-1,3,19*,1,3,14*,1
O=C(Nc1ccc(Br)cc1)c1ccccc1Br,3,0,1,13*,4.9*,3,16*,1
O=C(CCl)Nc1ccccc1C(=O)Nc1ccc2c(c1)OCO2,-3,0,0,19*,-1,5,7,1
Cc1c(C(=O)Nc2cccnc2)oc2ccc(Br)cc12,7,1.7*,1,14*,4,5,14*,1
COc1ccc(-c2csc(NC(C)=O)n2)cc1OC,0,-1,1,3,0,1,x,x
Brc1cccc(-c2nc3c4ccccc4ccn3c2CC2CCCCC2)c1,0,0,3,2,x,5,x,x
C[C@@]12CC[C@H]3OC(=O)C=C3C1CC[C@@]13CC(CCC12)[C@](CO)(O[C@H]1O[C@H](CO)[C@@H](O)[C@H](O)[C@H]1O)C3 (stereo not given in full),0,-1,0,0,0,-1,x,x
O=c1c2ccccc2n(Cc2ccccc2)n1[C@@H](Cc1ccccc1)Cn1cc(-c2ccc(-c3ccccc3)cc2)nn1,-4,-2,0,-3,x,-1,x,x
O=C(NCCc1ccccc1)c1ccc2c(c1)S(=O)(=O)c1ccccc1C2=O,1,-2,0,0,-1,-2,x,x
Cc1cccc(N=C2NN=C(c3ccccc3F)CS2)c1C,0,-2,0,0,-1,-1,x,x
CN1C(=O)C(c2cn(C)c3ccccc23)(c2cn(C)c3ccccc23)c2cc(F)ccc21,0,2.4*,-1,14*,x,3,2,0
Nc1ncc(Br)cc1N=Cc1ccccc1,0,0,3,18*,1,6.0*,10,1
Cc1ccc(N=Nc2c(N)nn(-c3ccccc3)c2N)cc1,3,0.9*,1,20*,0,2,25*,1
CN(CC(=O)N1CCc2ccccc21)S(=O)(=O)c1cccs1,7,0,3,13*,2,3,12*,1
CC(C)C[C@H]1CN(CCCC[C@H]2CNC(=O)C(=O)N2CCc2ccc(O)cc2)C(=O)C(=O)N1CCc1ccccc1,2,-1,1,1,x,0,x,x
O=C(Nc1ccc(SC(F)F)cc1)c1ccccc1F,1,0,3.9*,16*,6.2*,5,15*,1
COc1ccc(CCC(=O)NNC(=S)NCc2ccc(F)cc2)cc1,0,-1,-1,14*,4,-2,0,0
